# Data as given in ChEMBL document CHEMBL3988442, “University of Dundee, Small-Polar-MMV Screening Library” (2021).
# The campaign covered roughly 66,000 compounds. About 960 (1.5%) showed an effect of 50% or more. The list comes from a sample in which strong results are over-represented; it also holds similar structures and randomly drawn compounds.
# Tested on: Trypanosoma brucei
# Assay: Trypanosoma brucei 72 hour study
# Assay type: functional, organism-based
# Design: scale not given: in the data most compounds retested in dose-response had high values
structure (smiles),measurement,setting,value
CCC(CC)C(CNC(=O)Nc1cnn(CCOC)c1)N(C)C (configuration not stated),Percent Effect,"30.3 µM, […]",100.4%
Fc1ccc(CNCc2nnc3n2CC(C(F)(F)F)CC3)cc1 (configuration not stated),Percent Effect,"30 µM, 30.03 µM",-35.58%
O=C1CN(C(=O)c2ccc(F)cc2)CC(O)CN1Cc1cccs1 (configuration not stated),Percent Effect,"30.3 µM, […]",5.097%
CN(C)C(=O)CN1C(=O)CCC12CCN(Cc1cccs1)CC2.O=C(O)C(F)(F)F,Percent Effect,"30.3 µM, […]",-53.05%
COc1cc(N2C[C@@H]3COC[C@]3(COCc3ccncc3)C2)ncn1.O=C(O)C(F)(F)F.O=C(O)C(F)(F)F,Percent Effect,"30 µM, 30.03 µM",-12.8%
CCn1cc(-c2cc(-c3cc(CN(C)C)cs3)nc(N)c2C#N)c(C)n1,Percent Effect,"30 µM, 30.03 µM",-4.566%
CC(NC(=O)NCCCN1CCCCCC1=O)c1nncn1C (configuration not stated),Percent Effect,"30.3 µM, […]",-29.33%
Fc1cnc(N2C[C@H]3CCC[C@@]3(COc3ccccn3)C2)nc1.O=C(O)C(F)(F)F.O=C(O)C(F)(F)F,Percent Effect,"30 µM, 30.03 µM",83.95%
Cc1sc2c(C3CCNCC3)nc(Nc3cccc(F)c3)n2c1C.Cl,Percent Effect,"30.3 µM, […]",99.26%
CCNC(=O)NC[C@H]1COCc2nc3cc(OC)ccc3n21,Percent Effect,"30 µM, 30.03 µM",86.68%
CN(Cc1ccncc1)C1COC2(CCN(Cc3ccsc3)CC2)C1.O=C(O)C(F)(F)F.O=C(O)C(F)(F)F.O=C(O)C(F)(F)F (configuration not stated),Percent Effect,"30 µM, 30.03 µM",11.15%
O=C(O)C(F)(F)F.O=C([C@H]1C[C@@H]2CCN(c3cccc(F)c3)C[C@H]2O1)N1CCCCO1,Percent Effect,"30.3 µM, […]",-0.6141%
Nc1cc(C(=O)N2CCC(Oc3cccc(C(F)(F)F)c3)CC2)ccn1,Percent Effect,"30.3 µM, […]",19.92%
COc1cccc(-c2cc(NCC(=O)O)nc3[nH]ccc23)n1,Percent Effect,"30.3 µM, […]",-16.38%
CN(C)S(=O)(=O)N1CCC2(COCc3cnc(NCC4CC4)nc32)C1 (configuration not stated),Percent Effect,"30 µM, 30.03 µM",-49.38%
Cc1nc(CN2CCCC(N(C)CCCc3ccccc3)C2)no1 (configuration not stated),Percent Effect,"30.3 µM, […]",-9.572%
Cc1ccnc(NC(=O)C2CCN(CCCc3cn[nH]c3)CC2)c1,Percent Effect,"30 µM, 30.03 µM",-19.03%
CCC(NC(=O)C1CCN(S(C)(=O)=O)CC1)c1ccc(C)c(C)c1 (configuration not stated),Percent Effect,"30 µM, 30.03 µM",-5.711%
Cl.Cn1cc(CN(Cc2ccccc2)Cc2ccccn2)cn1,Percent Effect,"30.3 µM, […]",-17.42%
Cn1nc(C(=O)NCc2cccs2)c2c1CCS(=O)(=O)C2,Percent Effect,"30.3 µM, […]",-10.45%
CCOc1cc(CNC(=O)c2cnn(CC)c2C(F)(F)F)ccn1,Percent Effect,"30 µM, 30.03 µM",1.219%
CN(C)C(=O)c1cc2c(nc1NCC1CC1)CCNCC2,Percent Effect,"30.3 µM, […]",-109.7%
Cc1cncc(C(=O)N2C[C@H]3CCC[C@@]3(COc3ccccn3)C2)c1.O=C(O)C(F)(F)F.O=C(O)C(F)(F)F,Percent Effect,"30 µM, 30.03 µM",53.76%
CC(C)c1n[nH]c(C2CN(C(=O)Cn3ccccc3=O)CCO2)n1 (configuration not stated),Percent Effect,"30.3 µM, […]",9.582%
Cc1ccc(CN2CCC3(CC2)CC(CC(=O)NC(C)C)CO3)s1.O=C(O)C(F)(F)F (configuration not stated),Percent Effect,"30.3 µM, […]",-52.98%
O=C(C1CCOCC1)N1C[C@H]2C[C@H](OCc3ccccc3)C[C@H]2C1,Percent Effect,"30.3 µM, […]",32.35%
CN(C)CCOCC1CN(Cc2ccsc2)Cc2nnn(C)c21.O=C(O)C(F)(F)F.O=C(O)C(F)(F)F (configuration not stated),Percent Effect,"30.3 µM, […]",-20.25%
Cc1cc(C)n(C2CCCN(C(=O)c3ccc(NC4CC4)nc3)C2)n1 (configuration not stated),Percent Effect,"30 µM, 30.03 µM",3.181%
Cc1nccn1C1CCCN(C(=O)c2ccc(N(C)C)nn2)C1 (configuration not stated),Percent Effect,"30.3 µM, […]",-14.31%
Cc1nc(C)n(C2CCCN(C(=O)c3ccc(O)nc3)C2)n1 (configuration not stated),Percent Effect,10 µM,-79.94%
Cc1nccn1C1CCCN(C(=O)c2ccc(N(C)C)nc2)C1 (configuration not stated),Percent Effect,"30 µM, 30.03 µM",59.27%
CN(C)c1ccc(C(=O)N2CCCC(n3cccn3)C2)cn1 (configuration not stated),Percent Effect,"30.3 µM, […]",-20.71%
Cc1nc(C)n(C2CCCN(C(=O)c3ccc(NC4CC4)nc3)C2)n1 (configuration not stated),Percent Effect,"30 µM, 30.03 µM",56.19%
O=C1CCCN1c1cccc(N2CCC(NCCc3cscn3)CC2)c1,Percent Effect,"30.3 µM, […]",6.374%
c1cc(-c2cscn2)cc(N2CCC(NCCc3cccs3)CC2)c1,Percent Effect,"30.3 µM, […]",64.97%
c1ccc(-c2cccc(N3CCC(NCCc4cscn4)CC3)c2)cc1,Percent Effect,"30.3 µM, […]",99.95%
CC(C)CC(C)NC1CCN(c2cccc(-c3cscn3)c2)CC1 (configuration not stated),Percent Effect,"30 µM, 30.03 µM",-3.57%
CN(Cc1nccs1)C1CCN(c2cccc(-c3cscn3)c2)CC1,Percent Effect,"30.3 µM, […]",-33.72%
CN(C)CCCN(C)C1CCN(c2cccc(-c3cscn3)c2)CC1,Percent Effect,"30.3 µM, […]",17.15%
CC1(c2ccc(Br)cc2)CC(=O)N(CC(N)=O)C1=O (configuration not stated),Percent Effect,"30.3 µM, […]",-17.28%
Cn1cc(C(=O)CC2CCCN2C(=O)c2cccc3ncccc23)cn1 (configuration not stated),Percent Effect,"30.3 µM, […]",-17.51%
Cc1ccc(C(=O)NCCC2CN(C3CCCC3)CCO2)c(C)c1 (configuration not stated),Percent Effect,"30 µM, 30.03 µM",0.3212%
O=C(c1cc2c(Cl)cccc2[nH]1)N1CCN(CCc2ccccn2)CC1,Percent Effect,"30 µM, 30.03 µM",6.57%
CCOC(=O)c1ccc(S(=O)(=O)NCc2cccnc2N(C)C)cc1,Percent Effect,10 µM,-42.9%
Cc1ccc(CCC(=O)N(C)CCN2CCOCC2)c(C)c1,Percent Effect,"30 µM, 30.03 µM",15.97%
Cl.Cn1nc(C2CCCN(Cc3ccc(F)cc3)C2)c2nccnc21 (configuration not stated),Percent Effect,"30.3 µM, […]",4.536%
CCOc1ccc(CN2CCN(C(=O)c3cc(C4CC4)[nH]n3)CC2)cc1,Percent Effect,"30.3 µM, […]",-13.15%
same,Percent Effect,"10 mM, 10 mM as filed; unlikely as a test dose",-41.12%
CCOc1nnc(CN2CCCC(c3nc4ccccc4[nH]3)C2)s1 (configuration not stated),Percent Effect,"30 µM, 30.03 µM",-9.691%
Fc1ccc(CN2CCCC(c3cc4ncccc4[nH]3)C2)cc1 (configuration not stated),Percent Effect,"30.3 µM, […]",55.67%
CCOc1ccc(CN2CCCC(c3cc4ncccc4[nH]3)C2)cc1 (configuration not stated),Percent Effect,"30.3 µM, […]",100.2%
CC(=O)Nc1ccc(CN2CCCC(c3cc4ncccc4[nH]3)C2)cc1 (configuration not stated),Percent Effect,"30.3 µM, […]",8.67%
